# Measurements reported in the supplement of paper PMC8728848.
# The entries come from a sample that favours the strongest signals as a whole.
# Tests used:
# Assay in all cases: glycan array binding signal (z-score within array); higher = stronger binding
# Conditions in all cases: glycan notation: IUPAC condensed, linker removed
# Fuc(a1-2)Gal = molecular target: Fuc(a1-2)Gal
# Method in brief: (§1)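 From the Consortium for Functional Glycomics database, 3228 arrays were curated, keeping only those whose protein sequence was available. Binding is given as a within-array Z-score averaged across arrays sharing a protein sequence and across linkers. Negative Z-scores can be read as non-binding.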
# [1] = molecular target: Fuc(a1-2)Gal(b1-3)GlcNAc(b1-3)Gal(b1-4)Glc
# Method in brief: as §1
# [2] = molecular target: Fuc(a1-2)Gal6S(b1-4)GlcNAc
# Method in brief: as §1
# [3] = molecular target: Fuc(a1-3)[Gal(b1-4)]GlcNAc(b1-2)Man(a1-3)[Fuc(a1-3)[Gal(b1-4)]GlcNAc(b1-2)Man(a1-6)]Man(b1-4)GlcNAc(b1-4)GlcNAc
# Method in brief: as §1
# [4] = molecular target: Fuc(a1-3)[Gal(b1-4)]GlcNAc(b1-2)Man(a1-6)[Gal(b1-4)GlcNAc(b1-2)Man(a1-3)]Man(b1-4)GlcNAc(b1-4)GlcNAc
# Method in brief: as §1
# [5] = molecular target: Fuc(a1-3)[GalNAc(b1-4)]GlcNAc
# Method in brief: as §1
# Fuc(b1-3)GlcNAc = molecular target: Fuc(b1-3)GlcNAc
# Method in brief: as §1
# Gal(a1-3)GalNAc = molecular target: Gal(a1-3)GalNAc
# Method in brief: as §1
# [6] = molecular target: Gal(b1-3)GlcNAc(b1-3)Gal(b1-4)Glc
# Method in brief: as §1
# [7] = molecular target: Gal(b1-3)GlcNAc(b1-3)Gal(b1-4)GlcNAc
# Method in brief: as §1
# [8] = molecular target: Gal(b1-3)[Neu5Ac(a2-6)]GlcNAc(b1-6)Gal(b1-4)Glc
# Method in brief: as §1
# [9] = molecular target: Gal(b1-4)GlcNAc(b1-3)[Gal(b1-4)GlcNAc(b1-6)]GalNAc
# Method in brief: as §1
# [10] = molecular target: Gal(b1-4)GlcNAc(b1-6)GalNAc
# Method in brief: as §1
# [11] = molecular target: Gal(b1-4)GlcNAc(b1-6)[Gal(b1-3)]GalNAc
# Method in brief: as §1
# Gal6S(b1-4)Glc6S = molecular target: Gal6S(b1-4)Glc6S
# Method in brief: as §1
# Gal6S(b1-4)GlcNAc6S = molecular target: Gal6S(b1-4)GlcNAc6S
# Method in brief: as §1
# [12] = molecular target: GlcNAc(a1-6)Gal(b1-4)GlcNAc
# Method in brief: as §1
# [13] = molecular target: GlcNAc(b1-3)[GlcNAc(b1-6)]GlcNAc(b1-4)GlcNAc
# Method in brief: as §1
# [14] = molecular target: Man(a1-2)Man(a1-2)Man(a1-3)[Man(a1-2)Man(a1-3)[Man(a1-2)Man(a1-6)]Man(a1-6)]Man(b1-4)GlcNAc(b1-4)GlcNAc
# Method in brief: as §1
# [15] = molecular target: Man(a1-2)Man(a1-2)Man(a1-6)[Man(a1-3)]Man
# Method in brief: as §1
# [16] = molecular target: Man(a1-2)Man(a1-3)[Man(a1-2)Man(a1-6)]Man
# Method in brief: as §1
# [17] = molecular target: Man(a1-2)Man(a1-3)[Man(a1-3)[Man(a1-6)]Man(a1-6)]Man(b1-4)GlcNAc(b1-4)GlcNAc
# Method in brief: as §1
# [18] = molecular target: Neu5Ac(a2-3)Gal(b1-3)GalNAc(b1-4)[Neu5Ac(a2-3)]Gal(b1-4)Glc
# Method in brief: as §1
# [19] = molecular target: Neu5Ac(a2-3)Gal(b1-3)GlcNAc
# Method in brief: as §1
# [20] = molecular target: Neu5Ac(a2-3)Gal(b1-4)GlcNAc
# Method in brief: as §1
# [21] = molecular target: Neu5Ac(a2-8)Neu5Ac(a2-8)Neu5Ac(a2-3)[GalNAc(b1-4)]Gal(b1-4)Glc
# Method in brief: as §1
# [22] = molecular target: Fuc(a1-2)Gal(b1-3)GalNAc(b1-3)Gal
# Method in brief: as §1
# [23] = molecular target: Fuc(a1-2)[GalNAc(a1-3)]Gal(b1-3)GlcNAc
# Method in brief: as §1
# [24] = molecular target: Fuc(a1-3)[Gal(b1-4)]GlcNAc(b1-4)Gal(b1-4)[Fuc(a1-3)]GlcNAc(b1-4)Gal(b1-4)[Fuc(a1-3)]GlcNAc
# Method in brief: as §1
# Fuc(a1-4)GlcNAc = molecular target: Fuc(a1-4)GlcNAc
# Method in brief: as §1
# [25] = molecular target: Gal(b1-3)GalNAc(b1-3)Gal(a1-4)Gal(b1-4)Glc
# Method in brief: as §1
# [26] = molecular target: Gal(b1-4)GlcNAc(b1-3)Gal(b1-4)GlcNAc
# Method in brief: as §1
# Gal3S(b1-4)GlcNAc6S = molecular target: Gal3S(b1-4)GlcNAc6S
# Method in brief: as §1
# [27] = molecular target: Neu5Ac(a2-3)Gal(b1-3)[Neu5Ac(a2-6)]GalNAc
# Method in brief: as §1
# [28] = molecular target: Neu5Ac(a2-6)Gal(b1-4)GlcNAc(b1-3)Gal(b1-4)GlcNAc
# Method in brief: as §1
# Neu5Ac(b1-6)GalNAc = molecular target: Neu5Ac(b1-6)GalNAc
# Method in brief: as §1
# [29] = molecular target: Neu5Gc(a2-3)Gal(b1-4)[Fuc(a1-3)]GlcNAc
# Method in brief: as §1
# [30] = molecular target: Fuc(a1-2)Gal(b1-4)GlcNAc(b1-3)Gal(b1-4)GlcNAc
# Method in brief: as §1
# [31] = molecular target: Fuc(a1-2)Gal(b1-4)[Fuc(a1-3)]GlcNAc
# Method in brief: as §1
# [32] = molecular target: Fuc(a1-2)Gal(b1-4)[Fuc(a1-3)]GlcNAc(b1-3)Gal(b1-4)[Fuc(a1-3)]GlcNAc
# Method in brief: as §1
# [33] = molecular target: Fuc(a1-2)[Gal(a1-3)]Gal(b1-4)[Fuc(a1-3)]GlcNAc
# Method in brief: as §1
# [34] = molecular target: Fuc(a1-2)[GalNAc(a1-4)]Gal(b1-4)GlcNAc
# Method in brief: as §1
# [35] = molecular target: Fuc(a1-3)[Gal(b1-4)]GlcNAc(b1-4)Gal(b1-4)[Fuc(a1-3)]GlcNAc
# Method in brief: as §1
# Gal(a1-3)Gal = molecular target: Gal(a1-3)Gal
# Method in brief: as §1
# [36] = molecular target: Gal(a1-3)Gal(b1-4)[Fuc(a1-3)]GlcNAc
# Method in brief: as §1
# Gal(a1-4)Gal(b1-4)GlcNAc = molecular target: Gal(a1-4)Gal(b1-4)GlcNAc
# Method in brief: as §1
# [37] = molecular target: Gal(b1-3)GlcNAc(b1-3)Gal(b1-3)GlcNAc
# Method in brief: as §1
# [38] = molecular target: Gal(b1-3)[Fuc(a1-4)]GlcNAc(b1-3)Gal(b1-4)GlcNAc
# Method in brief: as §1
# [39] = molecular target: Gal(b1-4)GlcNAc(b1-6)Gal(b1-4)GlcNAc(b1-6)GalNAc
# Method in brief: as §1
# GalNAc(b1-3)GalNAc = molecular target: GalNAc(b1-3)GalNAc
# Method in brief: as §1
# [40] = molecular target: GlcNAc(b1-3)[GlcNAc(b1-6)]Gal(b1-4)GlcNAc
# Method in brief: as §1
# [41] = molecular target: Man(a1-2)Man(a1-2)Man(a1-3)Man
# Method in brief: as §1
# Neu5Ac(a2-3)Gal = molecular target: Neu5Ac(a2-3)Gal
# Method in brief: as §1
# [42] = molecular target: Neu5Ac(a2-3)Gal(b1-3)[Fuc(a1-4)]GlcNAc(b1-3)Gal(b1-4)[Fuc(a1-3)]GlcNAc
# Method in brief: as §1
# [43] = molecular target: Neu5Ac(a2-3)Gal(b1-4)GlcNAc(b1-6)[Gal(b1-3)]GalNAc
# Method in brief: as §1
# [44] = molecular target: Neu5Ac(a2-3)Gal(b1-4)[Fuc(a1-3)]GlcNAc
# Method in brief: as §1
# [45] = molecular target: Neu5Ac(a2-8)Neu5Ac(a2-8)Neu5Ac(a2-3)Gal(b1-4)Glc
# Method in brief: as §1
# [46] = molecular target: Neu5Gc(a2-6)Gal(b1-4)GlcNAc
# Method in brief: as §1
binder,measurement,setting,value
"NcCVNHO (Neurospora crassa), Q7S6U4 (protein) MSFHVTAEDARIEVRDNRTILFARLRREDGEWNDASYELDQIIGNNDGHFQWGGQNFTETAEDIRFHPKEGAAEQPILRARLRDCNGEFHDRDVNLTEIVENVNGEFQAKF",glycan array binding signal (z-score),Fuc(a1-2)Gal,-0.209
same,glycan array binding signal (z-score),[1],5.47
same,glycan array binding signal (z-score),[2],-0.185
same,glycan array binding signal (z-score),[3],-0.194
same,glycan array binding signal (z-score),[4],-0.185
same,glycan array binding signal (z-score),[5],-0.254
same,glycan array binding signal (z-score),Fuc(b1-3)GlcNAc,-0.209
same,glycan array binding signal (z-score),Gal(a1-3)GalNAc,-0.225
same,glycan array binding signal (z-score),[6],4.71
same,glycan array binding signal (z-score),[7],-0.264
same,glycan array binding signal (z-score),[8],4.11
same,glycan array binding signal (z-score),[9],-0.246
same,glycan array binding signal (z-score),[10],-0.228
same,glycan array binding signal (z-score),[11],-0.196
same,glycan array binding signal (z-score),Gal6S(b1-4)Glc6S,-0.209
same,glycan array binding signal (z-score),Gal6S(b1-4)GlcNAc6S,-0.172
same,glycan array binding signal (z-score),[12],-0.245
same,glycan array binding signal (z-score),[13],-0.297
same,glycan array binding signal (z-score),[14],8.87
same,glycan array binding signal (z-score),[15],4.66
same,glycan array binding signal (z-score),[16],4.86
same,glycan array binding signal (z-score),[17],0.23
same,glycan array binding signal (z-score),[18],-0.244
same,glycan array binding signal (z-score),[19],-0.217
same,glycan array binding signal (z-score),[20],-0.24
same,glycan array binding signal (z-score),[21],-0.24
"Siglec-H (Mus musculus), Q4QQK7 (protein) MLLSRLLPLLWVLKWASGNCFILPREVIGTYPSLTLELQSVTVQEGLCVLVPCHLIEYPMNRWSDAAFGYWFHEGENTHPDSLVATNKPYQLVQKEMQSRFHFSGDCSLDIRDAQKGDNGSYFFRLEKGGKTWNFCEERISVHVTDLTHSPNISIPQTLELGRPTNVMCSVPWACERGTPPIFSWMSAALISLGPTTTLSSVLTLTPRLQDHGTNLTCQVTFPGAGVTVQKTIQLNVTYNSQNSTAHVSGRVGPGKPRPLADVVQVAMGEAAIKFLLLGICFFFLSKRSHTKRVERPATHMDQAHAVMD",glycan array binding signal (z-score),Fuc(a1-2)Gal,-0.112
same,glycan array binding signal (z-score),[22],2.48
same,glycan array binding signal (z-score),[1],2.46
same,glycan array binding signal (z-score),[23],-0.271
same,glycan array binding signal (z-score),[24],-0.236
same,glycan array binding signal (z-score),Fuc(a1-4)GlcNAc,-0.188
same,glycan array binding signal (z-score),[25],-0.31
same,glycan array binding signal (z-score),[26],-0.348
same,glycan array binding signal (z-score),[9],6.24
same,glycan array binding signal (z-score),Gal3S(b1-4)GlcNAc6S,-0.224
same,glycan array binding signal (z-score),[27],2.4
same,glycan array binding signal (z-score),[28],1.02
same,glycan array binding signal (z-score),Neu5Ac(b1-6)GalNAc,0.697
same,glycan array binding signal (z-score),[29],-0.29
"Mindin (Homo sapiens), Q9BUD6 (protein) MENPSPAAALGKALCALLLATLGAAGQPLGGESICSARALAKYSITFTGKWSQTAFPKQYPLFRPPAQWSSLLGAAHSSDYSMWRKNQYVSNGLRDFAERGEAWALMKEIEAAGEALQSVHEVFSAPAVPSGTGQTSAELEVQRRHSLVSFVVRIVPSPDWFVGVDSLDLCDGDRWREQAALDLYPYDAGTDSGFTFSSPNFATIPQDTVTEITSSSPSHPANSFYYPRLKALPPIARVTLVRLRQSPRAFIPPAPVLPSRDNEIVDSASVPETPLDCEVSLWSSWGLCGGHCGRLGTKSRTRYVRVQPANNGSPCPELEEEAECVPDNCV",glycan array binding signal (z-score),Fuc(a1-2)Gal,-0.273
same,glycan array binding signal (z-score),[30],-0.186
same,glycan array binding signal (z-score),[31],-0.185
same,glycan array binding signal (z-score),[32],0.005
same,glycan array binding signal (z-score),[33],-0.133
same,glycan array binding signal (z-score),[34],2.81
same,glycan array binding signal (z-score),[35],-0.142
same,glycan array binding signal (z-score),Gal(a1-3)Gal,-0.238
same,glycan array binding signal (z-score),[36],0.093
same,glycan array binding signal (z-score),Gal(a1-4)Gal(b1-4)GlcNAc,-0.141
same,glycan array binding signal (z-score),[37],-0.279
same,glycan array binding signal (z-score),[7],2.01
same,glycan array binding signal (z-score),[38],1.28
same,glycan array binding signal (z-score),[9],2.02
same,glycan array binding signal (z-score),[39],-0.238
same,glycan array binding signal (z-score),[10],1.34
same,glycan array binding signal (z-score),GalNAc(b1-3)GalNAc,-0.245
same,glycan array binding signal (z-score),[40],-0.324
same,glycan array binding signal (z-score),[41],-0.085
same,glycan array binding signal (z-score),Neu5Ac(a2-3)Gal,-0.347
same,glycan array binding signal (z-score),[42],0.188
same,glycan array binding signal (z-score),[43],-0.36
same,glycan array binding signal (z-score),[44],-0.257
same,glycan array binding signal (z-score),[45],-0.295
same,glycan array binding signal (z-score),[46],-0.363
